# Measured values as given in PubChem BioAssay.
# Several values for one entry are separate records, joined by “and”; a condition that tells them apart may be missing. Equal values may be shown once. Activity calls are given as the source filed them.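 How the source made its calls, unless noted: active means normalized viability below 100% at a tested concentration; inactive means the rest.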
# Columns and labels:
# [1] = drug combination growth inhibition, ovarian cancer – cell-based, oncology-focused library, rucaparib conditional, profiling panel (AID 1508598); conditions: patient-derived ovarian cancer cells, CellTiter-Glo viability, 144 h, stronger effect = lower value
# [2] = biological target: Mitogen-activated protein kinase 7 (Homo sapiens) (UniProt Q13164); test: Gal4-ERK5 driven luciferase induction – cell-based, HTS, primary screen (AID 1508626;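 active means luciferase signal above three times the same-plate solvent-only control wells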;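 further: luciferase driven by Gal4-ERK5 fusion binding five Gal4 sites before minimal TATA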); conditions: HeLa Gal4-ERK5 transactivation, 18 h, at 5 µM, stronger effect = higher value
# [3] = P. berghei load reduction in hepatocytes – cell-based, HepG2, luciferase luminescence, HepG2 viability, primary screen (AID 624349; in the data active means parasite load remaining mostly below about 12%, no sharp cut-off; inactive means mostly above about 10%;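 further: 100% = mean of DMSO negative control wells on the same plate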); conditions: P. berghei liver stage in HepG2, luciferase luminescence, concentration not given here; parasite load remaining: stronger effect = lower value; viability: measured here: HepG2 viability without parasites
# [4] = biological target: 6-phosphogluconate dehydrogenase, decarboxylating (Homo sapiens) (UniProt P52209); test: inhibition of human phosphogluconate dehydrogenase – biochemical, recombinant enzyme, NADPH absorbance, primary screen (AID 1159550;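 active means at least 20% inhibition of 6-phosphogluconate dehydrogenase activity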); conditions: recombinant 6PGD, NADPH absorbance 341 nm; at 10 µM; stronger effect = higher value
# [5] = EMT-state selective cytotoxicity in co-culture – imaging, PC-3E GFP, TEM4-18 mCherry, primary screen (AID 1345086;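 active means compounds killing one labelled cell type while sparing the other, by normalised counts and ratio limits, not self-fluorescent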;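 on all read-outs here: cells exposed to compound for 72 h before imaging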;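 on red/green cell ratio (normalised): normalised mesenchymal count divided by normalised epithelial count so high means epithelial killing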); conditions: PC-3E GFP / TEM4-18 mCherry co-culture, imaging cell counts, at 1 µM; for red/green cell ratio (normalised): actives lie on both sides, counts scaled to control wells, 1 = unselective
# [6] = viability loss with induced miR-34 in A549 – imaging, A549 dox-inducible miR-34, nuclei and caspase counts, primary screen (AID 1347080;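 active means compounds whose cell count with miR-34 switched on is under 0.7 times the count with it off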); conditions: A549 miR-34 inducible, Hoechst nuclei count, 48 h
# [7] = MELAS cybrid and Rieske KO viability enhancers – cell-based, MELAS cybrids, Rieske KO mouse fibroblasts, CellTiter-Glo, primary screen (AID 1508586;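 active means mean z-score across replicates of 1.96 or higher in either the MELAS or the Rieske mutant cell line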;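 further: z relative to plate mean and SD of compound and empty wells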); conditions: low glucose
# [8] = biological target: NAD(+) hydrolase SARM1 (Homo sapiens) (UniProt Q6SZW1); test: blocking NAD cleavage by SARM1 SAM-TIR – cell lysate, NAD-Glo luminescence (AID 1508614;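 active means compound whose remaining NAD level is above about 45 nM, limit read from the data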); conditions: SAM-TIR HEK293T lysate NADase, at 1 µM, stronger effect = higher value
# [9] = galactose survival enhancers in mitochondrial complex I cybrids – cell-based, galactose medium, ATP luminescence, primary screen (AID 1645843;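 active means z-score of at least 1.8 in each of two replicates, scored against plate mean and spread of sample wells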;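 further: positive z means more ATP and so rescue of galactose-driven cybrid death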); conditions: complex I mutant cybrid cells, 72 h, stronger effect = higher value
# [10] = compounds altering circadian rhythm period length – cell-based, LOPAC library, luminescence reporter (AID 2774; call rule not given here;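 further: values are relative to mean of DMSO wells on each plate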); conditions: circadian reporter cells, at 7 µM, actives lie on both sides
# [11] = system: Hepatitis C virus NS3 helicase; test: blockers of NS3h binding to ssDNA – biochemical, fluorescence polarization, LOPAC1280 library, primary screen (AID 687035; in the data active means inhibition above about 37%); conditions: Purified HCV NS3 helicase, Cy5-dT15 ssDNA binding fluorescence polarization; stronger effect = higher value; concentration not given here
# [12] = blockers of cellular phospholipid synthesis – cell-based, LOPAC library, screen 4, primary screen (AID 1347384; call rule not given here); conditions: animal cells, phospholipid biosynthesis inhibition screen; at 10 µM
# [13] = measured here: epithelial PC-3E GFP cell survival
# [14] = measured here: mesenchymal TEM4-18 mCherry cell survival
# [15] = stronger effect = lower value, cell number ratio, induced over uninduced
# [16] = measured here: relative caspase fold change +Dox/-Dox
# [17] = measured here: total cells with miR-34 induction, stronger effect = lower value
# [18] = measured here: total cells without miR-34 induction
# [19] = MELAS cybrid survival, CellTiter-Glo 48 h, stronger effect = higher value
# [20] = Rieske KO mouse fibroblast survival, CellTiter-Glo 72 h
# 6-phosphogluconate dehydrogenase, decarboxylating (Homo sapiens), sequence (P52209 whole entry, looked up): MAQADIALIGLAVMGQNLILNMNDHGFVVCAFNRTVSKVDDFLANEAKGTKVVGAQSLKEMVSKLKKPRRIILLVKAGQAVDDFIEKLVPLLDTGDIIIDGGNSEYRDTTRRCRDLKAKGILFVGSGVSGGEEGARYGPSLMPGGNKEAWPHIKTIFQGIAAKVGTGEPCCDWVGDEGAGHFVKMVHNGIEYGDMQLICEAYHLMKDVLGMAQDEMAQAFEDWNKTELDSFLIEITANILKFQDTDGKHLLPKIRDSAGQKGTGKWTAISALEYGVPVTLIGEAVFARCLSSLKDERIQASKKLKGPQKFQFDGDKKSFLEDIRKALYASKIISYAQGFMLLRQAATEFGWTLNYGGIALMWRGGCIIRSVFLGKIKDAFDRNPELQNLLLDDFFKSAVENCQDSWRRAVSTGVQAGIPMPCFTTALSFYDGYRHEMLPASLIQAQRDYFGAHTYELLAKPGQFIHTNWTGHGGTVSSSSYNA
# Mitogen-activated protein kinase 7 (Homo sapiens), sequence (Q13164 whole entry, looked up, the tested form may be a part): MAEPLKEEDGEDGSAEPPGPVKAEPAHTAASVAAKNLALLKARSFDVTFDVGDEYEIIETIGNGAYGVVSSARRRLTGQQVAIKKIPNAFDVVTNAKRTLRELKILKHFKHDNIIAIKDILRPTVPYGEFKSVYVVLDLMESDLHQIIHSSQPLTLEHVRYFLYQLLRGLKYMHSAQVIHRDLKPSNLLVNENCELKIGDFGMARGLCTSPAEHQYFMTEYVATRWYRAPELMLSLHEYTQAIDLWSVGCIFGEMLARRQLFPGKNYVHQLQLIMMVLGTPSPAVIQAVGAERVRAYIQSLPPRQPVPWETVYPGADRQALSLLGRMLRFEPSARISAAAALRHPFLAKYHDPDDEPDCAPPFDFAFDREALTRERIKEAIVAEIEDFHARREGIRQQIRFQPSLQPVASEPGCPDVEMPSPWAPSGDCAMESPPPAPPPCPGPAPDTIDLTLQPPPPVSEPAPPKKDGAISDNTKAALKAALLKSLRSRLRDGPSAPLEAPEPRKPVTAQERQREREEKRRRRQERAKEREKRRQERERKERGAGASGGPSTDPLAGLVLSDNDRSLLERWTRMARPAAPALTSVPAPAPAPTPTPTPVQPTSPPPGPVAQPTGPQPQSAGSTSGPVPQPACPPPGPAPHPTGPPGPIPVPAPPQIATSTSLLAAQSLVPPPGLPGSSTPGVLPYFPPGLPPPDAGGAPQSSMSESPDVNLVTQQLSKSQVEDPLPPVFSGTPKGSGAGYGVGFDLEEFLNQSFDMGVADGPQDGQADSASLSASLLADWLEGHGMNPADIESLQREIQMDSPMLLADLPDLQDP
# NAD(+) hydrolase SARM1 (Homo sapiens), sequence (Q6SZW1 whole entry, looked up): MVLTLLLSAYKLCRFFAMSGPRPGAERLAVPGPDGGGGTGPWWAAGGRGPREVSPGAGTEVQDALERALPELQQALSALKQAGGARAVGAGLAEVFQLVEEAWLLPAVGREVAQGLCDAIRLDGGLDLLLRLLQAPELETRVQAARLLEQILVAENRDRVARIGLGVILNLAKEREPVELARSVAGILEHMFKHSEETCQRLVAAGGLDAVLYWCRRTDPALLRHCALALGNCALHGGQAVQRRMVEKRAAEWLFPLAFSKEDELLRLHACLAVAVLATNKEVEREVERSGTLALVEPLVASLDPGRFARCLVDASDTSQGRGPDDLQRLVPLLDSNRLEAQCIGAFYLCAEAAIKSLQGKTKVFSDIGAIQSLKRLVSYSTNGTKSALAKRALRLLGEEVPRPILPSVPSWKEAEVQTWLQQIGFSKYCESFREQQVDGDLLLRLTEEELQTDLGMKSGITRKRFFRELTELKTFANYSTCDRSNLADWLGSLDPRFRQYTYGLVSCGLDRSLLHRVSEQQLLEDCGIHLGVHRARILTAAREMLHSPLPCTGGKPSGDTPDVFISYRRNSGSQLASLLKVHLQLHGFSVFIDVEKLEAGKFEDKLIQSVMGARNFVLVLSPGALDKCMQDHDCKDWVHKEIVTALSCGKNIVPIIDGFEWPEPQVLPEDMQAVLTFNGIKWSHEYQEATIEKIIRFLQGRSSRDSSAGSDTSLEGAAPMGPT
compound,measurement,setting,value
Cc1cc(O)c2c(c1)C(=O)c1cccc(O)c1C2=O,viability,"[1]; at 0.313 µM, OCI-C5x cells, with rucaparib 10 µM, 100% = cells with rucaparib alone",102% (inactive)
same,viability,"[1]; at 0.313 µM, OCI-C5x cells, without rucaparib",104% (inactive)
same,viability,"[1]; at 0.313 µM, OCI-P5x cells, with rucaparib 20 µM, 100% = cells with rucaparib alone",101% (inactive)
same,viability,"[1]; at 0.313 µM, OCI-P5x cells, without rucaparib",109% (inactive)
same,viability,"[1]; at 1.25 µM, OCI-C5x cells, with rucaparib 10 µM, 100% = cells with rucaparib alone",114% (inactive)
same,viability,"[1]; at 1.25 µM, OCI-C5x cells, without rucaparib",118% (inactive)
same,viability,"[1]; at 1.25 µM, OCI-P5x cells, with rucaparib 20 µM, 100% = cells with rucaparib alone",111% (inactive)
same,viability,"[1]; at 1.25 µM, OCI-P5x cells, without rucaparib",109% (inactive)
same,viability,"[1]; at 5 µM, OCI-C5x cells, with rucaparib 10 µM, 100% = cells with rucaparib alone",121% (inactive)
same,viability,"[1]; at 5 µM, OCI-C5x cells, without rucaparib",114% (inactive)
same,viability,"[1]; at 5 µM, OCI-P5x cells, with rucaparib 20 µM, 100% = cells with rucaparib alone",97.2% (active)
same,viability,"[1]; at 5 µM, OCI-P5x cells, without rucaparib",108% (inactive)
same,luciferase signal,[2],64 AU (inactive)
NC[C@H]1O[C@H](O[C@H]2[C@H](O)[C@@H](O[C@H]3O[C@H](CO)[C@@H](O)[C@H](N)[C@H]3O)[C@H](N)C[C@@H]2N)[C@H](N)C[C@@H]1O,parasite load remaining,[3],155% (inactive) and 39.4% (inactive) and 27.1% (inactive)
same,viability,[3],107% and 98% and 71.5%
same,inhibition,[4],-0.0775% (inactive)
same,red/green cell ratio (normalised),[5],1.17 (inactive)
same,normalised cell number,[5]; [13],0.88
same,normalised cell number,[5]; [14],1.03
same,fold change,[6]; [15],0.865 (inactive) and 0.994 (inactive) and 0.887 (inactive)
same,fold change,[6]; [16],1.22 and 2.22 and 1.69
same,cell count,[6]; [17],8760 and 12000 and 9090
same,cell count,[6]; [18],10100 and 12100 and 10300
same,z-score,[7]; [19],0.333 (inactive) and -0.0714 (inactive)
same,z-score,[7]; [20],0.434 and -0.898
same,remaining NAD,[8],22 nM (inactive)
same,luciferase signal,[2],84 AU (inactive)
same,z-score,[9],0.605 (inactive)
OCC(O)C(O)C(O)CO (configuration not stated),inhibition,[4],-9.83% (inactive)
same,red/green cell ratio (normalised),[5],1.02 (inactive) and 0.91 (inactive)
same,normalised cell number,[5]; [13],0.96 and 1.18
same,normalised cell number,[5]; [14],0.97 and 1.07
same,fold change,[6]; [15],0.884 (inactive)
same,fold change,[6]; [16],0.816
same,cell count,[6]; [17],9100
same,cell count,[6]; [18],10300
same,z-score,[7]; [19],-0.33 (inactive)
same,z-score,[7]; [20],0.446
same,luciferase signal,[2],36 AU (inactive)
COc1ccc(-c2cc(=O)c3c(O)cc(O)cc3o2)cc1O,inhibition,[4],11.1% (inactive)
same,red/green cell ratio (normalised),[5],0.91 (inactive)
same,normalised cell number,[5]; [13],1.34
same,normalised cell number,[5]; [14],1.22
same,fold change,[6]; [15],0.906 (inactive)
same,fold change,[6]; [16],0.637
same,cell count,[6]; [17],8940
same,cell count,[6]; [18],9870
same,z-score,[7]; [19],-0.264 (inactive)
same,z-score,[7]; [20],0.709
Cc1cc(O)c2c(c1)C(=O)c1cc(O)cc(O)c1C2=O,period change,[10],0.05 h (inactive)
same,inhibition,[11],0% (inactive)
same,inhibition,[4],2.17% (inactive)
same,red/green cell ratio (normalised),[5],1.05 (inactive)
same,normalised cell number,[5]; [13],1.08
same,normalised cell number,[5]; [14],1.13
same,fold change,[6]; [15],1.01 (inactive) and 0.837 (inactive)
same,fold change,[6]; [16],1.12 and 1.08
same,cell count,[6]; [17],8200 and 6790
same,cell count,[6]; [18],8110
same,outcome,[12],inactive
same,z-score,[7]; [19],-0.41 (inactive)
same,z-score,[7]; [20],0.119
same,z-score,[9],0.08 (inactive)
COc1ccc(-c2coc3cc(O)ccc3c2=O)cc1,parasite load remaining,[3],260% (inactive)
same,viability,[3],88.5%
same,inhibition,[4],-6.94% (inactive)
same,red/green cell ratio (normalised),[5],0.93 (inactive)
same,normalised cell number,[5]; [13],1.23
same,normalised cell number,[5]; [14],1.14
same,fold change,[6]; [15],0.949 (inactive)
same,fold change,[6]; [16],0.624
same,cell count,[6]; [17],7740
same,cell count,[6]; [18],8150
same,z-score,[7]; [19],-0.217 (inactive)
same,z-score,[7]; [20],0.38
same,luciferase signal,[2],140 AU (inactive)
COc1ccc(C(C)=O)c(O)c1,inhibition,[4],10.4% (inactive)
same,red/green cell ratio (normalised),[5],0.98 (inactive)
same,normalised cell number,[5]; [13],0.95
same,normalised cell number,[5]; [14],0.94
same,fold change,[6]; [15],0.902 (inactive)
same,fold change,[6]; [16],0.777
same,cell count,[6]; [17],9270
same,cell count,[6]; [18],10300
same,z-score,[7]; [19],-0.383 (inactive)
same,z-score,[7]; [20],0.53
same,luciferase signal,[2],24 AU (inactive)
